In the supplement of paper PMC9262897, “Low-cost anti-mycobacterial drug discovery using engineered E. coli” (Nature Communications, 2022):
Structures can show the parent of a compound that is named as a salt. ± gives the standard deviation of the averaged measurements.

Legend:
Assay in all cases: growth (OD600 after 10 h); higher = more growth (less inhibition)
[1] = tested on: E. coli TESEC Alr+ wild-type control; conditions: compound 0.1 mM; raw OD600 reference: median of DMSO wells 0.241, cell-free background 0.041
Experimental: (§1)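 TESEC Mtb Alr E. coli, or the Alr+ wild-type control, in 384-well plates with Prestwick library compounds at 0.1 mM and 1% DMSO, across arabinose induction levels of 1E3 to 1E7 nM. Growth is read as OD600 after 10 h at 37 °C in triplicate biological replicates.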

E. coli TESEC Mtb Alr [2] = conditions: compound 0.1 mM
Experimental: as §1

E. coli TESEC Mtb Asd = conditions: compound 0.1 mM
Experimental: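 TESEC E. coli strains in which the native enzyme is deleted and replaced by arabinose-inducible Mtb Asd, DapB, CysH or TrpD, each grown in its selective medium. Strains were screened against the Prestwick library at 0.1 mM and 1% DMSO in 384-well format at low and high arabinose induction. Growth is read as OD600 after 10 h in triplicate.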

[3] = tested on: E. coli TESEC Alr+ wild-type control; conditions: compound 0.1 mM; raw OD600 reference: median of DMSO wells 0.49, cell-free background 0.052
Experimental: (§2)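 TESEC Mtb Alr E. coli (ΔaraC ΔtolC ΔentC Δalr ΔdadX, arabinose-inducible Mtb Alr) or the Alr+ wild-type control strain, grown in defined M9-fructose medium without D-alanine in 96-well plates with Prestwick library compounds at 0.1 mM and 1% DMSO. Low Alr induction is 0.1 µM arabinose and high induction is 10 mM arabinose.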

E. coli TESEC Mtb Alr [4] = conditions: compound 0.1 mM; remark: listed apart in the source
Experimental: as §2

[5] = arabinose 1000 nM, raw OD600 reference: median of DMSO wells 0.294, cell-free background 0.041
[6] = arabinose 10000 nM, raw OD600 reference: median of DMSO wells 0.264, cell-free background 0.041
[7] = arabinose 100000 nM, raw OD600 reference: median of DMSO wells 0.201, cell-free background 0.041
[8] = arabinose 1000000 nM, raw OD600 reference: median of DMSO wells 0.193, cell-free background 0.041
[9] = arabinose 10000000 nM, raw OD600 reference: median of DMSO wells 0.146, cell-free background 0.041
[10] = arabinose induction (level): High, raw OD600 reference: median of DMSO wells 0.331, cell-free background 0.041
[11] = arabinose induction (level): Low, raw OD600 reference: median of DMSO wells 0.417, cell-free background 0.041
[12] = arabinose 100 nM, raw OD600 reference: median of DMSO wells 0.413, cell-free background 0.052
[13] = arabinose 10000000 nM, raw OD600 reference: median of DMSO wells […], cell-free background 0.052

| SMILES | growth [1] | growth (E. coli TESEC Mtb Alr [2]; [5]) | growth (E. coli TESEC Mtb Alr [2]; [6]) | growth (E. coli TESEC Mtb Alr [2]; [7]) | growth (E. coli TESEC Mtb Alr [2]; [8]) | growth (E. coli TESEC Mtb Alr [2]; [9]) | growth (E. coli TESEC Mtb Asd; [10]) | growth (E. coli TESEC Mtb Asd; [11]) | growth [3] | growth (E. coli TESEC Mtb Alr [4]; [12]) | growth (E. coli TESEC Mtb Alr [4]; [13]) |
| --- | --- | --- | --- | --- | --- | --- | --- | --- | --- | --- | --- |
| CC(=O)O[C@@]12CO[C@@H]1C[C@H](O)[C@@]1(C)C(=O)[C@H](O)C3=C(C)[C@@H](OC(=O)[C@H](O)[C@@H](NC(=O)OC(C)(C)C)c4ccccc4)C[C@@](O)([C@@H](OC(=O)c4ccccc4)[C@H]21)C3(C)C [Docetaxel] | 0.266 ± 0.005 | 0.34 ± 0.0038 | 0.299 ± 0.014 | 0.311 ± 0.094 | 0.134 ± 0.011 | 0.206 ± 0.02 | 0.248 ± 0.011 | 0.373 ± 0.071 | 0.614 ± 0.12 | 0.4282 ± 0.0041 | 0.297 ± 0.0093 |
| O=C1C(O)=C(O)C(=O)C(O)=C1O [Tetrahydroxy-1,4-quinone hydrate] | 0.231 ± 0.0052 | 0.29 ± 0.02 | 0.275 ± 0.0064 | 0.19 ± 0.018 | 0.1568 ± 0.0015 | 0.142 ± 0.0053 | 0.349 ± 0.089 | 0.427 ± 0.082 | 0.5 ± 0.021 | 0.399 ± 0.012 | 0.333 ± 0.0084 |
| COc1ccc2[nH]cc(CCNC(C)=O)c2c1 [Melatonin] | 0.246 ± 0.0061 | 0.29 ± 0.0068 | 0.27 ± 0.005 | 0.204 ± 0.029 | 0.183 ± 0.0071 | 0.1406 ± 0.0012 | 0.252 ± 0.066 | 0.348 ± 0.11 | 0.521 ± 0.086 | 0.409 ± 0.01 | 0.354 ± 0.013 |
| CN(C)CCn1nnnc1SCC1=C(C(=O)O)N2C(=O)[C@@H](NC(=O)Cc3csc(N)n3)[C@H]2SC1 [Cefotiam hydrochloride] | 0.11 ± 0.0087 | 0.039 ± 0.0012 | 0.0413 ± 0.00046 | 0.0507 ± 0.0078 | 0.045 ± 0.00078 | 0.0878 ± 0.0087 | 0.265 ± 0.012 | 0.34 ± 0.061 | 0.166 ± 0.096 | 0.0473 ± 0.0012 | 0.244 ± 0.049 |
| Cc1onc(-c2c(F)cccc2Cl)c1C(=O)N[C@@H]1C(=O)N2[C@@H]1SC(C)(C)[C@@H]2C(=O)O [Flucloxacillin sodium] | 0.228 ± 0.0096 | 0.2863 ± 0.0017 | 0.26 ± 0.0097 | 0.186 ± 0.022 | 0.172 ± 0.006 | 0.136 ± 0.0023 | 0.265 ± 0.056 | 0.432 ± 0.059 | 0.496 ± 0.053 | 0.412 ± 0.015 | 0.33 ± 0.021 |
| Cc1[nH]cnc1CN1CCc2c(c3ccccc3n2C)C1=O [Alosetron hydrochloride] | 0.197 ± 0.0093 | 0.26 ± 0.0044 | 0.233 ± 0.014 | 0.225 ± 0.0049 | 0.178 ± 0.008 | 0.1498 ± 0.001 | 0.287 ± 0.076 | 0.263 ± 0.027 | 0.563 ± 0.075 | 0.387 ± 0.012 | 0.289 ± 0.0097 |
